Screen size: about 5,500 compounds; about 2,000 (36%) were called active. Inconclusive results (about 18%) are left out. Cut-off read from the data, not from the text of the source: active = normalized growth mostly below about 0.91 (no sharp cut-off); inconclusive = no clear call, values can overlap the other calls; inactive = mostly above about 0.92. This is one part of the list.
Experiment: chemical genetic growth profiling, strain panel (AID 1159580);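 note: tested at 20 µM; growth read once vehicle control cultures reached saturation at 30 °C; 1 = growth at the plate median or of vehicle wells; lower values mean less growth of the strain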
Details: growth OD

Measured: normalized growth

NC(=NCCC[C@H](N)C(=O)O)N[N+](=O)[O-]
inactive: S. cerevisiae deletion strains, locus YJL187C, strain SWE1 (second series), stronger effect = lower value 0.983 | S. cerevisiae deletion strains, locus YJR043C, strain POL32, stronger effect = lower value 0.995 | S. cerevisiae deletion strains, locus YKL009W, strain mrt4, stronger effect = lower value 1 | S. cerevisiae deletion strains, locus YKL068W, stronger effect = lower value 0.997 | S. cerevisiae deletion strains, locus YKL085W, strain MDH1 (second series), stronger effect = lower value 0.982 | S. cerevisiae deletion strains, locus YKL085W, strain MDH1, stronger effect = lower value 0.982 | S. cerevisiae deletion strains, locus YKL160W, strain elf1, stronger effect = lower value 1.01 | S. cerevisiae deletion strains, locus YKL190W, strain CNB1, stronger effect = lower value 0.99 | S. cerevisiae deletion strains, locus YKR001C, strain vps1, stronger effect = lower value 0.98 | S. cerevisiae deletion strains, locus YKR026C, strain gcn3, stronger effect = lower value 1.01 | S. cerevisiae deletion strains, locus YKR091W, strain srl3, stronger effect = lower value 1.02 | S. cerevisiae deletion strains, locus YLL001W, strain dnm1, stronger effect = lower value 1.02 | S. cerevisiae deletion strains, locus YLL026W, stronger effect = lower value 1.02 | S. cerevisiae deletion strains, locus YLL041C, strain sdh2, stronger effect = lower value 1.02 | S. cerevisiae deletion strains, locus YLR027C, strain aat2, stronger effect = lower value 1.03 | S. cerevisiae deletion strains, locus YLR039C, strain RIC1, stronger effect = lower value 0.971 | S. cerevisiae deletion strains, locus YLR058C, strain SHM2, stronger effect = lower value 1.01 | S. cerevisiae deletion strains, locus YLR102C, strain apc9, stronger effect = lower value 1.01 | S. cerevisiae deletion strains, locus YLR221C, strain rsa3, stronger effect = lower value 0.985 | S. cerevisiae deletion strains, locus YLR258W, strain gsy2, stronger effect = lower value 1.02 | S. cerevisiae deletion strains, locus YLR262C, strain YPT6 (second series), stronger effect = lower value 1.04 | S. cerevisiae deletion strains, locus YLR262C, strain YPT6, stronger effect = lower value 1.06 | S. cerevisiae deletion strains, locus YLR268W, strain sec22, stronger effect = lower value 1 | S. cerevisiae deletion strains, locus YLR320W, strain mms22, stronger effect = lower value 1.03 | S. cerevisiae deletion strains, locus YLR330W, strain CHS5, stronger effect = lower value 1.01 | S. cerevisiae deletion strains, locus YLR342W, strain FKS1 (second series), stronger effect = lower value 1.03 | S. cerevisiae deletion strains, locus YLR342W, strain FKS1, stronger effect = lower value 1.02 | S. cerevisiae deletion strains, locus YLR357W, strain rsc2, stronger effect = lower value 1.06 | S. cerevisiae deletion strains, locus YLR370C, strain arc18, stronger effect = lower value 1.02 | S. cerevisiae deletion strains, locus YLR371W, strain rom2, stronger effect = lower value 0.997 | S. cerevisiae deletion strains, locus YLR384C, strain iki3, stronger effect = lower value 1.03 | S. cerevisiae deletion strains, locus YLR418C, strain cdc73, stronger effect = lower value 1.04 | S. cerevisiae deletion strains, locus YML016C, strain PPZ1, stronger effect = lower value 1 | S. cerevisiae deletion strains, locus YML032C, strain rad52, stronger effect = lower value 0.989 | S. cerevisiae deletion strains, locus YML120C, strain ndi1, stronger effect = lower value 1.02 | S. cerevisiae deletion strains, locus YML124C, strain tub3, stronger effect = lower value 1 | S. cerevisiae deletion strains, locus YMR058W, strain fet3, stronger effect = lower value 1.04 | S. cerevisiae deletion strains, locus YMR078C, strain ctf18, stronger effect = lower value 0.997 | S. cerevisiae deletion strains, locus YMR125W, strain sto1, stronger effect = lower value 1.01 | S. cerevisiae deletion strains, locus YMR129W, stronger effect = lower value 1.02 | S. cerevisiae deletion strains, locus YMR205C, strain PFK2, stronger effect = lower value 1.03 | S. cerevisiae deletion strains, locus YMR223W, strain ubp8, stronger effect = lower value 1.05 | S. cerevisiae deletion strains, locus YMR231W, strain pep5, stronger effect = lower value 1.01 | S. cerevisiae deletion strains, locus YMR307W, strain GAS1, stronger effect = lower value 0.982 | S. cerevisiae deletion strains, locus YNL067W, strain RPL9B, stronger effect = lower value 0.973 | S. cerevisiae deletion strains, locus YNL071W, strain lat1, stronger effect = lower value 1.01 | S. cerevisiae deletion strains, locus YNL128W, strain TEP1, stronger effect = lower value 1.01 | S. cerevisiae deletion strains, locus YNL153C, strain GIM3, stronger effect = lower value 0.975 | S. cerevisiae deletion strains, locus YNL209W, strain ssb2, stronger effect = lower value 1.03 | S. cerevisiae deletion strains, locus YNL233W, strain BNI4, stronger effect = lower value 0.968 | S. cerevisiae deletion strains, locus YNL248C, strain rpa49, stronger effect = lower value 1.01 | S. cerevisiae deletion strains, locus YNL271C, strain bni1, stronger effect = lower value 1.01 | S. cerevisiae deletion strains, locus YNL298W, strain CLA4, stronger effect = lower value 1.01 | S. cerevisiae deletion strains, locus YNL307C, strain MCK1, stronger effect = lower value 1.01 | S. cerevisiae deletion strains, locus YNL322C, strain KRE1 (second series), stronger effect = lower value 1.03 | S. cerevisiae deletion strains, locus YNL322C, strain KRE1, stronger effect = lower value 0.994 | S. cerevisiae deletion strains, locus YNR049C, strain mso1, stronger effect = lower value 1.02 | S. cerevisiae deletion strains, locus YNR052C, strain pop2, stronger effect = lower value 1.01 | S. cerevisiae deletion strains, locus YOL006C, strain TOP1, stronger effect = lower value 0.974 | S. cerevisiae deletion strains, locus YOL012C, strain htz1 2.01 | S. cerevisiae deletion strains, locus YOL147C, strain pex11, stronger effect = lower value 1 | S. cerevisiae deletion strains, locus YOR001W, strain rrp6, stronger effect = lower value 1.04 | S. cerevisiae deletion strains, locus YOR061W, strain CKA2, stronger effect = lower value 1 | S. cerevisiae deletion strains, locus YOR069W, strain VPS5, stronger effect = lower value 1.01 | S. cerevisiae deletion strains, locus YOR070C, strain gyp1, stronger effect = lower value 1.02 | S. cerevisiae deletion strains, locus YOR080W, strain dia2, stronger effect = lower value 1.02 | S. cerevisiae deletion strains, locus YOR083W, strain WHI5, stronger effect = lower value 1.03 | S. cerevisiae deletion strains, locus YOR106W, strain vam3, stronger effect = lower value 1.05 | S. cerevisiae deletion strains, locus YOR136W, strain idh2, stronger effect = lower value 0.997 | S. cerevisiae deletion strains, locus YOR144C, strain elg1, stronger effect = lower value 1 | S. cerevisiae deletion strains, locus YOR184W, strain ser1, stronger effect = lower value 1.02 | S. cerevisiae deletion strains, locus YOR265W, strain rbl2, stronger effect = lower value 1.02 | S. cerevisiae deletion strains, locus YOR270C, strain vph1, stronger effect = lower value 1.04 | S. cerevisiae deletion strains, locus YOR290C, strain snf2, stronger effect = lower value 1.02 | S. cerevisiae deletion strains, locus YOR316C, strain cot1, stronger effect = lower value 1.01 | S. cerevisiae deletion strains, locus YPL051W, strain arl3, stronger effect = lower value 1.02 | S. cerevisiae deletion strains, locus YPL055C, strain LGE1, stronger effect = lower value 0.95 | S. cerevisiae deletion strains, locus YPL078C, strain atp4, stronger effect = lower value 1.03 | S. cerevisiae deletion strains, locus YPL106C, strain sse1, stronger effect = lower value 1.04 | S. cerevisiae deletion strains, locus YPL240C, strain hsp82, stronger effect = lower value 1.01 | S. cerevisiae deletion strains, locus YPL241C, strain CIN2, stronger effect = lower value 1 | S. cerevisiae deletion strains, locus YPR119W, strain clb2, stronger effect = lower value 0.997 | S. cerevisiae deletion strains, locus YPR141C, strain kar3, stronger effect = lower value 0.998 | S. cerevisiae deletion strains, locus YPR163C, strain tif3, stronger effect = lower value 0.997 | S. cerevisiae deletion strains, locus YPR167C, strain met16, stronger effect = lower value 0.999 | S. cerevisiae deletion strains, strain wtn01, stronger effect = lower value 1 | S. cerevisiae strains, strain wild type, stronger effect = lower value 1

— PubChem BioAssay AID1159580 (chemical genetic matrix, 2015)
